From PubChem BioAssay (NCATS)
Results filed as inconclusive are left out. Active and inactive are the calls of the source. Unless noted, calls follow the shape of the dose curve; as a rule, active = well fitted curve in either direction with a large enough effect (not every such curve was filed as active); inconclusive = small, poorly fitted or top-dose-only effect, or another doubt; inactive = flat fitted curve, though single readings scatter.

Tests used:
[1] = target: Lysosomal acid glucosylceramidase (Homo sapiens) (UniProt P04062); assay: Glucocerebrosidase-p2 (AID 348; in the data active = potency below about 10 µM; also: potency is read from the fitted curve at half-maximal effect); settings: purified GBA, blue fluorogenic substrate, 40 min
Sequence of Lysosomal acid glucosylceramidase (Homo sapiens) (P04062 whole entry, looked up): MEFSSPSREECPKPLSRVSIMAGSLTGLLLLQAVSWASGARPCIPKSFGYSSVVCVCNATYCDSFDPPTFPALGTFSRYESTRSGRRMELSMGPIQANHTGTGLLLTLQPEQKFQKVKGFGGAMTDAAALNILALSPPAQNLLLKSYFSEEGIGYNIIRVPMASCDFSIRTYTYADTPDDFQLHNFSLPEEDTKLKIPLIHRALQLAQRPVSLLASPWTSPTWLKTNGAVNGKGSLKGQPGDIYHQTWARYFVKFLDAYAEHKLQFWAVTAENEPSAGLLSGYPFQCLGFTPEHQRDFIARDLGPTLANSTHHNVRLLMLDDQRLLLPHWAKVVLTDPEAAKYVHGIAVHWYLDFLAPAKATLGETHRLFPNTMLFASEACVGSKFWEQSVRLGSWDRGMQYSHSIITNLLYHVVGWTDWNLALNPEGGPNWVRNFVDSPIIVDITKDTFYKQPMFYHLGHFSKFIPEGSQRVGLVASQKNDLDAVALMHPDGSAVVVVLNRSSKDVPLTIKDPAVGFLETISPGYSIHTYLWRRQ
Summary of the method: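 Compounds titrated from 0.6 nM upwards against 0.2 nM enzyme in pH 5.9 citric acid/KH2PO4, taurocholate, tween-20; blue fluorogenic substrate 80 uM, 40 min room temperature, stopped and read Ex 365/Em 440 for AC50.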

[2] = AP1 Signaling Pathway (AID 357); settings: ME-180 AP-1-bla reporter, EGF-induced, beta-lactamase ratio, 5 h; at 7.69 µM (top of the series) unless noted; also: % is scaled to controls: 0 for no effect and ±100 for the full control effect
Summary of the method: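 ME-180 cells with beta-lactamase reporter under AP-1 response element, stimulated with EC50 EGF; compounds tested in titration series, 5 h at 37 °C. CCF4 substrate added 2.5 h at room temperature; 460/530 nm emission ratio gave %activity and AC50.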

[3] = target: Cytochrome P450 1A2 (Homo sapiens) (UniProt P05177); assay: p450-cyp1a2 (AID 410; calls by dose curve; also: potency is read from the fitted curve at half-maximal effect;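 as to activity change, negative = inhibition: -100% = full effect of reference inhibitor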); settings: recombinant CYP1A2, luciferin-ME demethylation, luminescence; series mostly up to 57 µM
Sequence of Cytochrome P450 1A2 (Homo sapiens) (P05177 whole entry, looked up): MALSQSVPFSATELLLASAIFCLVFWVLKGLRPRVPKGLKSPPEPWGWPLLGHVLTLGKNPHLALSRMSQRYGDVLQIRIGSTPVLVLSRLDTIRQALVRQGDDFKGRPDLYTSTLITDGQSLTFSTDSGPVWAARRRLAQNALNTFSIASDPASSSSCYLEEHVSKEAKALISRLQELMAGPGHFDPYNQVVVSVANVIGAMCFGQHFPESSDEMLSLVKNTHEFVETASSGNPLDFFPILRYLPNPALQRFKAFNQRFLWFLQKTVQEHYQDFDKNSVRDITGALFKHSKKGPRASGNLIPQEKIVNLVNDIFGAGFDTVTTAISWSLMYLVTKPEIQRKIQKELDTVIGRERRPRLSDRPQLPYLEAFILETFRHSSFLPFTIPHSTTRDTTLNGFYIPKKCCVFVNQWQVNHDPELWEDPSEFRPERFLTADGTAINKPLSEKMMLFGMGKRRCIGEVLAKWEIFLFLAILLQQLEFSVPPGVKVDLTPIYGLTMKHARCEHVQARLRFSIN
Summary of the method: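 Inhibition was calculated relative to 57 uM furafylline (full inhibition). The reaction used human CYP1A2 at 20nM with Luciferin-ME at its Km, 100uM, driven by an NADPH-regenerating system for 60 min at room temperature.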

[4] = NFAT Signaling Pathway (AID 444); settings: Jurkat NFAT-bla M1, carbachol, beta-lactamase ratio, 5 h; at 7.69 µM (top of the series) unless noted;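 also: carbachol stimulus at about its EC50 of 1 µM final; % is scaled to controls: 0 for no effect and ±100 for the full control effect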
Summary of the method: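 Jurkat cells with NFAT-driven β-lactamase reporter and co-expressed M1 receptor, stimulated with carbachol (final 1 uM, ~EC50), compound titration, 5 h at 37 °C. CCF4 loaded 1 h at RT; 460/530 nm ratio gave %activity and AC50.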

[5] = Stat Signaling Pathway (AID 446); settings: ME-180 SIE beta-lactamase reporter, IL-6 stimulated, 5 h; at 7.69 µM (top of the series) unless noted;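 also: ME-180 cervical cancer cells given 40 pM IL-6 alongside compound; SIE-controlled beta-lactamase reporter measured as 460/530 nm FRET emission ratio; % is scaled to controls: 0 for no effect and ±100 for the full control effect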
Summary of the method: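 ME-180 SIE-bla cells; overnight plating; cpd + IL-6 40 pM, 5 h, 37 C; LiveBLAzer 2.5 h RT; 460/530 nm emission ratio. Normalized to 300 pM IL-6 and 125 nM JAK inhibitor controls.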

[6] = target: Glucocorticoid receptor (Homo sapiens) (UniProt P04150); assay: GR-EFC Redistribution (AID 451; calls by dose curve; also: potency is read from the fitted curve at half-maximal effect); settings: CHO-K1 GR-EFC translocation, beta-gal luminescence, 2 h
Sequence of Glucocorticoid receptor (Homo sapiens) (P04150 whole entry, looked up, the tested form may be a part): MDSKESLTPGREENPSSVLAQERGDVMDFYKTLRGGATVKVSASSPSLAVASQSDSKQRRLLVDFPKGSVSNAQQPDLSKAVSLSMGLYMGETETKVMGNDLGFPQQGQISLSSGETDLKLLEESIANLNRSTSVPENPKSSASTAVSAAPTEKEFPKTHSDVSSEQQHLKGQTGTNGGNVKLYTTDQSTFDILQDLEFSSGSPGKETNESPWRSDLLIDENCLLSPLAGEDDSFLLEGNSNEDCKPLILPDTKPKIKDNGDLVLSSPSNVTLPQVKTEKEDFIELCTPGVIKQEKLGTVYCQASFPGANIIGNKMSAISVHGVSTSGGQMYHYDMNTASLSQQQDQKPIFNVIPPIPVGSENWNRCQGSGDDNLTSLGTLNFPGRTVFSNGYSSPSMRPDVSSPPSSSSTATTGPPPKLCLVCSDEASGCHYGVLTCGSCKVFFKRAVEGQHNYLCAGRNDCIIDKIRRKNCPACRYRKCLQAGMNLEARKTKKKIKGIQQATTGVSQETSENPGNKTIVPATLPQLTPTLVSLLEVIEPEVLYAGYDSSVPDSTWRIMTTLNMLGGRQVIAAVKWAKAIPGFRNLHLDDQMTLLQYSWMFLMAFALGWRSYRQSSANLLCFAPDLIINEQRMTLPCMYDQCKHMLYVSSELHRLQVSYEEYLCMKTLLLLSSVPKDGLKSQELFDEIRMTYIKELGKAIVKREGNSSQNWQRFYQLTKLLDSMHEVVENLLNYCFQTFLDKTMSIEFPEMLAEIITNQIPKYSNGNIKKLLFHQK
Summary of the method: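 CHO-K1 cells expressing nuclear EA and GR-ED fragments of b-gal; compounds titrated up to 46 uM final, 2 h at 37 C. GR nuclear translocation read as complemented b-gal luminescence after 1 h RT detection.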

[7] = target: Mitogen-activated protein kinase 10 (Mus musculus) (UniProt Q61831); assay: JNK3 AlphaScreen Assay (AID 530); settings: JNK3 lysate, c-Jun phosphorylation; series mostly up to 57.1 µM;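 also: kinase came from lysate of stimulated human HepG2 cells; signal reports phosphorylation of biotinylated GST-cJun 1-79 at Ser73 with 10 µM ATP; % is scaled to controls: 0 for no effect and ±100 for the full control effect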
Summary of the method: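 qHTS format: compounds tested as titrations against IL-1beta/TNF-alpha-activated HepG2 lysate JNK3 with biotin-GST-cJun substrate and 10 uM ATP at room temperature. Loss of anti-phospho-cJun AlphaScreen signal indicates inhibition.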

[8] = target: 3',5'-cyclic-AMP phosphodiesterase 4B (Homo sapiens) (UniProt Q07343); assay: qHTS Assay for Inhibitors of PDE-IV (AID 607; active = well fitted activation curve with a large enough effect in the main read-out, with a control signal flat, not every such curve was filed as active; also: % of control where 0% means no effect); settings: HEK293 ACTOne CNG channel cells, membrane potential fluorescence; series mostly up to 22.9 µM
Sequence of 3',5'-cyclic-AMP phosphodiesterase 4B (Homo sapiens) (Q07343 whole entry, looked up): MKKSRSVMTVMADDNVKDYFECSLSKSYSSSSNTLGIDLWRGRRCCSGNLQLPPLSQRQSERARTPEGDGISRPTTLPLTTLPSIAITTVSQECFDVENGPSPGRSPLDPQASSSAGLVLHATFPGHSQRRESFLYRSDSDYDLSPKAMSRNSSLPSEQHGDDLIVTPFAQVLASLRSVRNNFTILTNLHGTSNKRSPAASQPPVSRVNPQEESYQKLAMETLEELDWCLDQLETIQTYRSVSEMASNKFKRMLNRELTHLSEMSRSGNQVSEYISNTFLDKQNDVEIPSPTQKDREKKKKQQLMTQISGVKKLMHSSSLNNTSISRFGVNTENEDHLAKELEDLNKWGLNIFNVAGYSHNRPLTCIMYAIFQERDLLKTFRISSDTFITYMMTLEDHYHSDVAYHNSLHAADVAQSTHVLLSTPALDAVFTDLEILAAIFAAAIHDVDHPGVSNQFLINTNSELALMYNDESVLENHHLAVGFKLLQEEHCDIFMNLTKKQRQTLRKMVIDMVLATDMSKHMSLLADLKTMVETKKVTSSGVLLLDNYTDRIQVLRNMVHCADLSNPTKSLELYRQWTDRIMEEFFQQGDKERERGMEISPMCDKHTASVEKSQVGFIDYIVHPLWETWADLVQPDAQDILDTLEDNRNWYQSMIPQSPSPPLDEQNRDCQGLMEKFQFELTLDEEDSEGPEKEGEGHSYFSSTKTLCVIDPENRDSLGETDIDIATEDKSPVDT
Summary of the method: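 ACTOne HEK293 cells carry a modified cAMP-gated CNG channel and express endogenous PDE4; plated 1000 cells/well, compounds up to 22.9 uM final. Membrane-potential dye fluorescence (ex 535/em 590) was read; parental cells received 10 uM forskolin + 100 uM RO 20-1724.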

[9] = target: Cytochrome P450 3A4 (Homo sapiens) (UniProt P08684); assay: qHTS Assay for Activators of Cytochrome P450 3A4 (AID 885; active = well fitted curve in the direction sought with a large enough effect; an effect the other way counts as inactive or inconclusive; also: nearly all actives have a fitted effect of over 65% in size); settings: recombinant CYP3A4, Luciferin-PPXE luminescence, 60 min; series mostly up to 57.1 µM
Sequence of Cytochrome P450 3A4 (Homo sapiens) (P08684 whole entry, looked up): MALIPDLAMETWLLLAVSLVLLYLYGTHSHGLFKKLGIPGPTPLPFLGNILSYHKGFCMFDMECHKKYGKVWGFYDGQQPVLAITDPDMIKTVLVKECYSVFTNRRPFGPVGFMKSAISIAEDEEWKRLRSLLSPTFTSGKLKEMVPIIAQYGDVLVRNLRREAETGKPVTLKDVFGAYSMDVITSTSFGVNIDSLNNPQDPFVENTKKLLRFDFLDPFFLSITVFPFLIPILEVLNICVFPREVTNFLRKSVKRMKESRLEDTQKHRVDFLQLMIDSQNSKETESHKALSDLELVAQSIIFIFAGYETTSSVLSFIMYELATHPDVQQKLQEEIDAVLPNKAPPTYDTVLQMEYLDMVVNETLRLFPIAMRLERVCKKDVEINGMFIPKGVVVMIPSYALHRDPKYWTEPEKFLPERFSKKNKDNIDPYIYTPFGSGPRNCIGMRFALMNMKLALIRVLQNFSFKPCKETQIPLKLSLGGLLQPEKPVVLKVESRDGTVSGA
Summary of the method: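 20nM CYP3A4 + 25uM Luciferin-PPXE (=KM), 200mM KPO4; cpd 10 min RT; NADPH regen, 60 min RT; stop w/ detection buffer, 20 min; luminescence. Normalized to 57 uM ketoconazole.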

[10] = Confirmation and Secondary Assay for Modulators of Hemoglobin Beta Chain Splicing at IVS2 654 locus (AID 910; active = well fitted curve in the direction sought with a large enough effect; an effect the other way counts as inactive or inconclusive;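 also: HeLa cells stably carrying EGFP split by mutant beta-globin IVS2-654 intron; % of control where 0% means no effect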); settings: HeLa EGFP-654 splicing reporter, GFP fluorescence, 48 h; series mostly up to 38.3 µM
Summary of the method: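 HeLa cells stably expressing EGFP interrupted by β-globin IVS2-654 intron, seeded overnight in Opti-MEM/2% FCS, then treated 2 days at 37 °C. Restored splicing read as total peak GFP intensity per well by laser scanning cytometry (488 nm excitation, 500–520 nm emission); 500 nM antisense PNA as control.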

[11] = Confirmation and Secondary Assay for Modulators of Hemoglobin Beta Chain Splicing at IVS2 705 locus (AID 930; active = well fitted curve in the direction sought with a large enough effect; an effect the other way counts as inactive or inconclusive;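 also: HeLa cells stably expressing the EGFP-705 splicing reporter; GFP fluorescence per well restored by corrected splicing of the IVS2-705 intron in EGFP; % of control where 0% means no effect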); settings: HeLa EGFP-705 splicing reporter, GFP fluorescence, 48 h; series mostly up to 38.3 µM
Summary of the method: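 Splice-correction reporter: EGFP cDNA split by beta-globin intron 2 bearing the 705 mutation, stably in HeLa. Compound incubation 2 days, 37C; fluorescent objects 5-250 µm summed per well.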

[12] = qHTS Assay for Lipid Storage Modulators (AID 1519; calls by dose curve); settings: Drosophila S3 cells, BODIPY lipid droplet/cell ratio, laser cytometry, cells loaded with oleic acid; for activity change, negative = inhibition: at 57.5 µM (top of the series)
Summary of the method: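 Cells seeded at 5,000 per well were treated with compounds over a concentration series and loaded with oleic acid (400 uM, as added). Lipid droplet fluorescence (488 nm excitation, 500-530 nm channel) was read by laser-scanning cytometry and normalized to 20 uM Triacsin C.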

[13] = target: Ubiquitin carboxyl-terminal hydrolase 1 (Homo sapiens) (UniProt O94782); assay: Inhibitors of USP1/UAF1: Pilot qHTS (AID 504865; active = well fitted curve in the direction sought with a large enough effect; an effect the other way counts as inactive or inconclusive;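 also: rhodamine fluorescence freed from ubiquitin-rhodamine substrate followed over time; top concentration of the series differs between compounds; % is scaled to controls: 0 for no effect and ±100 for the full control effect; nearly all actives have a fitted effect of over 35% in size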); settings: purified USP1/UAF1, Ub-rhodamine cleavage fluorescence; series mostly up to 54.9 µM
Sequence of Ubiquitin carboxyl-terminal hydrolase 1 (Homo sapiens) (O94782 whole entry, looked up): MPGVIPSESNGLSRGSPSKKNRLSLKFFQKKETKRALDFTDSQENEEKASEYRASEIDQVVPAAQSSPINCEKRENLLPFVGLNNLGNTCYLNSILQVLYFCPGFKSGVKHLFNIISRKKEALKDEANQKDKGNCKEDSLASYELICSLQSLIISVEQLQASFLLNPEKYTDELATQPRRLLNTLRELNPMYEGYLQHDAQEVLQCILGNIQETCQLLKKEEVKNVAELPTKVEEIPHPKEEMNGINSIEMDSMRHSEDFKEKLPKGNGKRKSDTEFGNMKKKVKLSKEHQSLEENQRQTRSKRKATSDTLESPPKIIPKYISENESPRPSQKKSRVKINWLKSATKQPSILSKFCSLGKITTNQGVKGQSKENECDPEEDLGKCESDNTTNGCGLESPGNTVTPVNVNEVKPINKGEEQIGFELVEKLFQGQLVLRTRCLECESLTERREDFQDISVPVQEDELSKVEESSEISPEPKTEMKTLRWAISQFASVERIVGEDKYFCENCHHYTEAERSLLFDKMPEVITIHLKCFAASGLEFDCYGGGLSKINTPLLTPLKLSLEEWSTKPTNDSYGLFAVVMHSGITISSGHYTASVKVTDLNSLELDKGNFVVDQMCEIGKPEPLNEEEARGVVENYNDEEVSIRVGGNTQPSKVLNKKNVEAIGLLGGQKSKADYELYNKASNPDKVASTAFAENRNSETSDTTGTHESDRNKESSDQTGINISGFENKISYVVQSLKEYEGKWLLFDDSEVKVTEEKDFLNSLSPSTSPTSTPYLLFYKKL
Summary of the method: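 Enzyme-free wells gave the negative control, while test wells held 1nM USP1/UAF1 preincubated with compound for 15 min at room temperature. Ub-Rho at 150nM final started the reaction, and fluorescence at 480/540 nm was recorded kinetically.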

[14] = Primary qHTS for small molecule stabilizers of the endoplasmic reticulum resident proteome: Secreted ER Calcium Modulated Protein (SERCaMP) assay (AID 1508630; active = well fitted curve in the direction sought with a large enough effect; an effect the other way counts as inactive or inconclusive; also: % is scaled to controls: 0 for no effect and ±100 for the full control effect); settings: SH-SY5Y GLuc-SERCaMP (Gaussia luciferase released on ER calcium loss) secretion, thapsigargin, luminescence; series mostly up to 38.4 µM
Summary of the method: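 GLuc-SERCaMP-expressing SH-SY5Y cells, pretreated 16 h with compound, are challenged with thapsigargin to empty ER calcium stores; after 4 h, coelenterazine is added directly to the medium and luminescence is imaged.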

[15] = target: Glucocorticoid receptor (Homo sapiens) (UniProt P04150); assay: GR-GFP Redistribution (AID 450;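 active = compounds whose dose series gives a full or clear partial fitted curve of increased nuclear translocation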; also: potency is read from the fitted curve at half-maximal effect); settings: U2OS GR-GFP nuclear translocation, laser cytometry, 2 h
[16] = qHTS Assay for Identification of Small Molecule Agonists for Hypoxia Response Element Signaling Pathway (AID 914; active = well fitted activation curve with a large enough effect in the signal ratio, with a control signal flat, not every such curve was filed as active; the % refers to the signal ratio; also: % of control where 0% means no effect); settings: ME-180 (cervical carcinoma) HRE-bla reporter, beta-lactamase ratio, CoCl2, 17 h; activation: stronger effect = higher value
Summary of the method: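 Cells were plated overnight, pin-dosed with compound in a titration series, co-stimulated with EC50 CoCl2 and incubated 17 hours at 37 degrees Celsius. CCF4 substrate was then loaded, and AC50 values came from the 460nm/530nm ratio.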

[17] = measured here: cell count channel max response
[18] = measured here: lipid channel max response

SMILES | Potency [1] | activity change, negative = inhibition [2] | Potency [3] | activity change, negative = inhibition [4] | activity, negative = inhibition [5] | Potency [6] | outcome [7] | Potency [8] | Potency [9] | outcome [10] | outcome [11] | activity change, negative = inhibition [12] | max response [12, 17] [%] | max response [12, 18] [%] | Potency [13] | Potency [14] | Potency [15] | activation [16]
CN(C)c1ccnc(-c2cccc(NS(C)(=O)=O)c2)n1 | > 11.4 µM (inactive) | -6.35% (inactive) | 1.58 µM (active) | 0.933% (inactive) | 3.11% (inactive) | > 46 µM (inactive) | inactive | inactive | inactive | inactive | inactive | 11.6% (inactive) | 7.48 | 20 | inactive | inactive | – | –
COCCn1c(=O)c(C)nc2cnc(N3CCNCC3)nc21 | > 11.4 µM (inactive) | -21.3% (inactive) | 10 µM (active) | -18.9% (inactive) | -2.95% (inactive) | > 46 µM (inactive) | inactive | inactive | – | – | – | 1.17% (inactive) | 4.65 | 6.84 | – | inactive | > 9.22 µM (inactive) | –
COc1ccc(Oc2ncc3ncc(=O)n(C[C@H]4CCCO4)c3n2)cc1 | > 11.4 µM (inactive) | -24.4% (inactive) | 6.31 µM (active) | -8.98% (inactive) | -26.1% (inactive) | > 46 µM (inactive) | inactive | inactive | inactive | – | – | -4.96% (inactive) | 9.86 | 2.03 | – | inactive | > 9.22 µM (inactive) | -21.9% (inactive)
COC(=O)N1CCC2(CCN(Cc3cc(C(F)(F)F)cc(C(F)(F)F)c3)CC2)CC1 | > 11.4 µM (inactive) | -23.4% (inactive) | inactive | -22.9% (inactive) | 0.155% (inactive) | > 46 µM (inactive) | inactive | – | – | – | – | 2.7% (inactive) | -2.08 | 2.77 | – | inactive | – | –
